The source of these data is PubChem BioAssay (NCI).

Test systems include NCI-H23 lung; NCI-H226 lung; NCI-H322M lung; HOP-62 NSCLC; NCI-H460 lung; HOP-92 NSCLC; A549/ATCC NSCLC; 786-0 renal; COLO 205 colon; DU-145 prostate; K-562 leukemia; MALME-3M melanoma; MDA-MB-231 breast; RXF 393 renal; SF-268 CNS; SF-295 CNS; SF-539 CNS; UACC-257 melanoma; M14 melanoma; NCI-H522 lung.
Common to all, as to assay: NCI-60 one-dose screen, 48 h (100 = growth as untreated, 0 = no growth, -100 = all killed)
Common to all, as to conditions: 10 µM unless noted

This is part of a sample that, as a whole, favours compounds with a hit. Of some 83,000 tested, about 20% had one in any assay.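 Note: values are percent growth. 100 is the growth of untreated cells, values between 100 and 0 indicate rising inhibition; between -100 and 0 indicates cell death.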 Unmarked numbers belong to inactive results. The source made the active and inactive calls. The calls were made as follows: active = growth percent below 10; inactive = the rest.

Regarding `Cc1cc[c-]cc1.Fc1c[c-]c(-c2ccccn2)c(F)c1.[Pt+2].c1ccc([PH+](c2ccccc2)c2ccccn2)cc1`, the growth with NCI-H23 lung is 70%; in the assay on NCI-H226 lung, 58.1%; in the assay with NCI-H322M lung, 83.6%; in the assay on HOP-62 NSCLC it was 90.6%; with NCI-H460 lung it was 61.5%; in the assay with HOP-92 NSCLC, 56.3%. Also, the growth with A549/ATCC NSCLC is 41.8%; with 786-0 renal it was 63.5%; in the assay with COLO 205 colon, 32.9%; in the assay with DU-145 prostate it was 59.1%; in the assay with K-562 leukemia it was 23.9%; with MALME-3M melanoma it was -2.32% (active). In addition, the growth in the assay with MDA-MB-231 breast is 67.8%; in the assay on RXF 393 renal, 32.6%; in the assay with SF-268 CNS it was 62.1%; with SF-295 CNS, 72%; in the assay on SF-539 CNS it was 72.3%; in the assay on UACC-257 melanoma, 87.2%. For the same compound, the growth with M14 melanoma was 62.1%.

For `N#CC(NC(=O)CCl)=C(Cl)Cl`, the growth is 28.5% in the assay on NCI-H23 lung; 70.8% with NCI-H226 lung; 78.6% with NCI-H322M lung; 73.2% in the assay on HOP-62 NSCLC; 50.7% with NCI-H460 lung; -71.5% (active) with HOP-92 NSCLC. Further, the growth in the assay on A549/ATCC NSCLC was 66.8%; in the assay with 786-0 renal it was -72.2% (active); with COLO 205 colon it was -90.4% (active); in the assay on DU-145 prostate, 44.1%; in the assay on K-562 leukemia, -23.6% (active); in the assay on MALME-3M melanoma it was -79.1% (active). Moreover, the growth in the assay with MDA-MB-231 breast is 1.44% (active); in the assay with RXF 393 renal, -78% (active); in the assay on SF-268 CNS it was 28.9%; in the assay on SF-295 CNS, 89.9%; in the assay with SF-539 CNS it was 5.84% (active); in the assay with UACC-257 melanoma it was 3.34% (active). For the same compound, the growth in the assay on M14 melanoma was -91.1% (active).

`Oc1ccccc1C=NCCN=Cc1ccccc1O`: the growth with NCI-H23 lung is 99.8%; in the assay with NCI-H226 lung, 99.5%; in the assay with NCI-H322M lung, 97.5%; with HOP-62 NSCLC it was 96.9%; in the assay with NCI-H460 lung it was 107%; in the assay on HOP-92 NSCLC, 99.6%. For the same compound, the growth in the assay with A549/ATCC NSCLC is 98.7%; in the assay with 786-0 renal, 106%; in the assay with COLO 205 colon, 118%; in the assay on DU-145 prostate, 108%; with K-562 leukemia it was 112%; in the assay with MALME-3M melanoma, 113%. Further, the growth is 101% in the assay with MDA-MB-231 breast; 109% in the assay with RXF 393 renal; 97% in the assay with SF-268 CNS; 101% with SF-295 CNS; 106% with SF-539 CNS; 96.4% in the assay on UACC-257 melanoma. Besides, the growth with M14 melanoma is 102%.

Take `N#CCc1ccc(CC#N)cc1`: the growth in the assay on NCI-H23 lung was 103%; in the assay on NCI-H226 lung, 90.4%; with NCI-H322M lung, 107%; in the assay with HOP-62 NSCLC, 88.4%; in the assay with NCI-H460 lung, 101%; with HOP-92 NSCLC it was 3.82% (active). Further, the growth was 82.1% in the assay with A549/ATCC NSCLC; 97.5% with 786-0 renal; 111% with COLO 205 colon; 116% in the assay with DU-145 prostate; 95.5% in the assay on K-562 leukemia; 118% with MALME-3M melanoma. In addition, the growth with MDA-MB-231 breast is 96.7%; in the assay with RXF 393 renal, 106%; in the assay with SF-268 CNS, 105%; with SF-295 CNS it was 100%; in the assay on UACC-257 melanoma it was 89%; with M14 melanoma, 98.1%.

For the compound `O=S1(=O)OCCO1`, the growth in the assay on NCI-H23 lung was 96.5%; in the assay with NCI-H226 lung, 103%; with NCI-H322M lung it was 95.4%; with HOP-62 NSCLC, 103%; with NCI-H460 lung, 103%; with HOP-92 NSCLC, 102%. Besides, the growth was 96.3% in the assay on NCI-H522 lung; 102% in the assay with A549/ATCC NSCLC; 101% in the assay with 786-0 renal; 106% with COLO 205 colon; 104% in the assay on DU-145 prostate; 99.1% in the assay with K-562 leukemia. For the same compound, the growth in the assay with MALME-3M melanoma is 88.8%; in the assay with RXF 393 renal, 103%; in the assay on SF-268 CNS it was 98.2%; in the assay on SF-295 CNS, 98.3%; in the assay on SF-539 CNS, 95.1%; with UACC-257 melanoma, 96.7%. Moreover, in the assay with M14 melanoma, the growth is 103%.

For `O=S(=O)(F)c1cccc(Cl)c1C[P+](c1ccccc1)(c1ccccc1)c1ccccc1`, the growth in the assay with NCI-H23 lung is 108%; with NCI-H226 lung, 93.4%; in the assay on NCI-H322M lung it was 97.9%; in the assay on HOP-62 NSCLC, 93.3%; with NCI-H460 lung it was 106%; in the assay with HOP-92 NSCLC, 91.3%. The growth in the assay on NCI-H522 lung was 88.8%; in the assay with A549/ATCC NSCLC, 93.9%; in the assay with 786-0 renal, 104%; in the assay on COLO 205 colon, 99.9%; with DU-145 prostate, 109%; with K-562 leukemia, 77.2%. The growth in the assay with MALME-3M melanoma was 90.4%; in the assay on MDA-MB-231 breast, 98.6%; in the assay with SF-268 CNS, 105%; with SF-295 CNS, 92.3%; in the assay on SF-539 CNS it was 103%; in the assay with UACC-257 melanoma it was 89.7%. Moreover, the growth with M14 melanoma was 102%.

With `c1ccc(CCN2CCCCC2)nc1`, the growth is 103% in the assay on NCI-H23 lung; 101% with NCI-H226 lung; 106% in the assay on NCI-H322M lung; 95.6% with HOP-62 NSCLC; 114% with NCI-H460 lung; 91.7% in the assay with HOP-92 NSCLC. Also, the growth in the assay on NCI-H522 lung was 101%; in the assay with A549/ATCC NSCLC, 95.7%; with 786-0 renal it was 101%; in the assay with COLO 205 colon, 106%; in the assay on K-562 leukemia, 97.6%; with MALME-3M melanoma, 141%. Moreover, the growth was 97.8% with MDA-MB-231 breast; 114% with RXF 393 renal; 103% with SF-268 CNS; 98% in the assay with SF-295 CNS; 102% in the assay on SF-539 CNS; 108% in the assay on UACC-257 melanoma. Besides, the growth with M14 melanoma was 99.5%.

Consider `O=NN1CCCCC1`, for which the growth was 104% with NCI-H23 lung; 109% with NCI-H226 lung; 128% in the assay on NCI-H322M lung; 102% in the assay with HOP-62 NSCLC; 116% with NCI-H460 lung; 110% in the assay on HOP-92 NSCLC. For the same compound, the growth with A549/ATCC NSCLC is 102%; in the assay with 786-0 renal, 103%; in the assay with COLO 205 colon, 107%; in the assay on DU-145 prostate, 107%; in the assay on K-562 leukemia, 121%; with MALME-3M melanoma it was 120%. Moreover, the growth in the assay on MDA-MB-231 breast is 95.9%; in the assay on RXF 393 renal, 118%; in the assay with SF-268 CNS, 96.1%; in the assay on SF-295 CNS it was 119%; in the assay on SF-539 CNS, 91.8%; in the assay on UACC-257 melanoma, 97.8%. In the assay with M14 melanoma, the growth is 103%.
